GLP1R cytotox: cytotoxicity counter-screen for GLP-1 receptor inverse agonists | HEK293 cAMP-luciferase reporter cells, luminescence, 24 h | Potency, µM (top dose mostly 38.3 µM), inactives show at the top dose activity change, negative = inhibition, usual class: inhibitors | 0.13% of 410,000 active;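 further: loss of luciferase light is scored as toxicity; on the % scale 0 is the no-effect control and ±100 the full control effect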
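A 23 nL compound transfer followed 12 hours of cell culture at 37 deg C; exposure then lasted 24 hr. Luciferase assay detection reagent was dispensed and plates read for luminescence after a 12 min room-temperature wait.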
GLP1R ag: GLP-1 receptor (human) agonism; HEK293 GLP-1R CRE-luciferase, luminescence, 4-6 h; cells express a hypersensitive GLP-1R form; Potency, µM (doses to about 45.6 µM), inactives show at the top dose activation, most hits filed as activators; 0.007% of 380,000 active; AID 624172; further: % of control where 0% means no effect
Target sequence (P43220 whole entry, looked up): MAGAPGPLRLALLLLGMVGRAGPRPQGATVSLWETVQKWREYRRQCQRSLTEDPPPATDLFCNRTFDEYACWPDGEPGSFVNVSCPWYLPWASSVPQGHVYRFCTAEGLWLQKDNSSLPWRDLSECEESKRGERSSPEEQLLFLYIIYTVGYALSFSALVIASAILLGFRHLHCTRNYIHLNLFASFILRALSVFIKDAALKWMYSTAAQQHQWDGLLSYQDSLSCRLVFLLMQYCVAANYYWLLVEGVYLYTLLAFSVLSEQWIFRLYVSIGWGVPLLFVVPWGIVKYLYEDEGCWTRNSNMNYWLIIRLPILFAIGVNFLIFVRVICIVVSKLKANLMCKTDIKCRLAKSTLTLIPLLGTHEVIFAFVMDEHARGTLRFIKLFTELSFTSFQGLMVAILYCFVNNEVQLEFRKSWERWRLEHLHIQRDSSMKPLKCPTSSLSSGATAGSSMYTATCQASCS
GLP-1R inv ag: GLP-1 receptor (human) inverse agonism. 1.6% of 410,000 active. HEK293 GLP-1R CRE-luciferase, luminescence, 24 h; GLP-1R form is constitutively active. P43220. Potency, µM (titrated, usually from 38.3 µM), for inactives: top-dose activity change, negative = inhibition, hits mostly inhibitors. AID 624417; further: on the % scale 0 is the no-effect control and ±100 the full control effect; nearly all actives have a fitted effect of over 55% in size
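Using stably transfected HEK293 (constitutively active GLP-1R, cAMP-luciferase reporter), compounds were incubated 24 hr and luciferase measured by luminescence.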
RORgamma inh: ROR gamma (mouse) transcription inhibition; P51450; 5.4% of 310,000 active; Drosophila S2 Gal4-RORgamma UAS-luciferase reporter, 20 h; Potency, µM (highest dose often 53.6 µM), inactives show at the top dose activity change, negative = inhibition, actives largely listed as inhibitors; further: on the % scale 0 is the no-effect control and ±100 the full control effect; nearly all actives have a fitted effect of over 60% in size
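In this cell-based reporter format, copper sulfate (700 uM final) drives Gal4–ROR gamma fusion expression from a metallothionein promoter in Drosophila Schneider cells; compounds preincubated 1 hr, reporter read after 20 hr at ambient temperature.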
VP16 counter: Gal4-VP16 reporter inhibition counter-screen; Drosophila S2 Gal4-VP16 UAS-luciferase, luminescence, 20 h; Potency, µM (doses to about 53.6 µM), without a hit: at the top dose activity, negative = inhibition, usual class: inhibitors; 3.5% of 310,000 active;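 further: Gal4-VP16 expression switched on by copper sulfate through the metallothionein promoter; on the % scale 0 is the no-effect control and ±100 the full control effect; nearly all actives have a fitted effect of over 50% in size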
The depositor's hits bear a star; [ ] = dose if it differs, or a comment. Rows were chosen to be rich in hits. Some 5.9% of all compounds tested hit in one or more screens of this group. The call rests on the fitted dose curve; in most records, active means well fitted curve in the direction sought with a large enough effect; inconclusive means small, poorly fitted or top-dose-only effect, or another doubt; inactive means no such curve, though single readings can be large; an effect the other way counts as inactive or inconclusive. Potency means the concentration at half of the fitted maximal effect.

CCCCn1c(SCC(=O)Nc2cccc(OC)c2)nc2ccsc2c1=O was read as GLP1R cytotox -18.0% and GLP-1R inv ag inconclusive.
Screening O=C(/C=C/c1ccccc1Cl)c1ccccc(=O)c1O returned GLP1R cytotox inconclusive, GLP1R ag -0.8%, GLP-1R inv ag inconclusive, RORgamma inh 3.55µM* and VP16 counter 5.62µM*.
For CCOC(=O)C1=C(c2ccccc2)NC(=S)NC1c1cc([N+](=O)[O-])ccc1OC (stereo not given) the results were GLP1R cytotox 10.1%, GLP1R ag -11.5%, GLP-1R inv ag -16.5%, RORgamma inh 12.6µM* and VP16 counter inconclusive.
COc1cc(C(=O)N/N=C(\C)Cc2ccccc2)cc(OC)c1OC was read as GLP1R cytotox inconclusive, GLP1R ag 21.6%, GLP-1R inv ag inconclusive, RORgamma inh inconclusive and VP16 counter -4.2%.
Cc1ccc(NC(=S)NC2CCN(Cc3ccccc3)CC2)cc1 was read as GLP1R cytotox 2.5%[1.53 µM], GLP1R ag -6.3%, GLP-1R inv ag inconclusive, RORgamma inh 12.6µM* and VP16 counter inconclusive.
For Cc1cccc(NC(=S)NC2CCCCCC2)c1C the results were GLP1R cytotox inconclusive, GLP1R ag 2.2%, GLP-1R inv ag inconclusive, RORgamma inh 3.16µM* and VP16 counter 7.08µM*.
`COc1ccc(C(=O)Nc2nnc(C3=COCCO3)o2)cc1` gave GLP1R cytotox inconclusive, GLP1R ag -6.1%, GLP-1R inv ag 3.3%, RORgamma inh 2.24µM* and VP16 counter 2µM*.
CCS(=O)(=O)c1nc(S(=O)(=O)c2ccc(Cl)cc2)c(NCc2ccc(Cl)cc2)s1 was read as GLP1R cytotox 0.4% and GLP-1R inv ag 8.6%.
`O=S(=O)(NC(=S)c1ccccc1)c1ccc(F)cc1` gave GLP1R cytotox -13.8%, GLP1R ag -6.0%, GLP-1R inv ag 17.6%, RORgamma inh 11.2µM* and VP16 counter inconclusive.
For CCCN1Cc2cccc(C(=O)Nc3ccccc3F)c2C1=O the results were GLP1R cytotox 8.4% and GLP-1R inv ag 4.1%.
OC(COC(c1ccc(F)cc1)c1ccc(F)cc1)CN1CCc2ccccc2C1 (stereo not given) was read as GLP1R cytotox -7.9%, GLP1R ag -1.2%, GLP-1R inv ag inconclusive, RORgamma inh -32.6% and VP16 counter inconclusive.
`COc1cc(NC(=O)c2noc3c2CCc2ccccc2-3)cc(OC)c1OC` gave GLP1R cytotox -13.5% and GLP-1R inv ag inconclusive.
Screening CC1CCC(C(C)C)C(P(=O)(c2ccccc2)c2ccccc2)C1 (stereo not given) returned RORgamma inh 3.1% and VP16 counter -2.1%.
Screening O=C(CSc1ncnc2c1nnn2Cc1ccc(F)cc1)NCC1CCCO1 (stereo not given) returned GLP1R cytotox inconclusive, GLP1R ag -0.2%, GLP-1R inv ag 12.6µM*, RORgamma inh inconclusive and VP16 counter inconclusive.
For COc1ccc(OC)c(NC(=O)CSCc2cnn(-c3ccccc3)c2-n2cccc2)c1 the results were GLP1R cytotox -3.2%, GLP1R ag 9.0%, GLP-1R inv ag 11.2µM*, RORgamma inh 27.1% and VP16 counter 2.1%.
`COCCCN=Cc1c(-c2ccccc2)[nH]n(-c2nc3ccccc3s2)c1=O` gave GLP1R cytotox inconclusive, GLP1R ag 14.1%, GLP-1R inv ag inconclusive, RORgamma inh 8.91µM* and VP16 counter inconclusive.
Screening O=C(N/N=C\c1cc(Br)c(Br)o1)c1cncc(Br)c1 returned GLP1R cytotox -4.8%, GLP1R ag -4.0%, GLP-1R inv ag 1.2%, RORgamma inh 1.41µM* and VP16 counter 2µM*.
For CC(=O)c1cccc(Nc2nc(-c3cccc(C)c3)nc3ccccc23)c1 the results were GLP1R cytotox -2.9% and GLP-1R inv ag inconclusive.
`CCC(C)(C)C1CCC2(CC1)NC(=O)N(CC(=O)NC(C)CCc1ccccc1)C2=O` (stereo not given) gave GLP1R cytotox 13.6%, GLP1R ag 5.7% and GLP-1R inv ag 3.55µM*.
Screening CC[C@H](C)[C@H](NC(=O)[C@H](CC(=O)O)NC(=O)[C@H](CC(C)C)NC(=O)[C@H](Cc1cnc[nH]1)NC(=O)[C@H](C)NC(=O)[C@H](Cc1ccccc1)NC(=O)[C@H](Cc1ccc(O)cc1)NC(=O)[C@@H](NC(=O)[C@H](C)NC(=O)[C@H](CCC(=O)O)NC(=O)[C@H](CCC(=O)O)NC(=O)[C@H](CC(=O)O)NC(=O)CCC(=O)O)C(C)C)C(=O)N[C@H](C(=O)N[C@@H](Cc1c[nH]c2ccccc12)C(=O)O)[C@@H](C)CC returned RORgamma inh -0.1% and VP16 counter -8.5%.
O=C(NNc1ccc(F)cc1)c1c(F)cccc1Cl was read as GLP1R cytotox -24.5%, GLP1R ag 0.1%, GLP-1R inv ag 1.12µM*, RORgamma inh 6.9% and VP16 counter 1.0%.
`CCN(CC(=O)Nc1cc(C)nn1-c1nc(C)cc(C)n1)Cc1ccccc1` gave GLP1R cytotox inconclusive, GLP1R ag 20.0%, GLP-1R inv ag inconclusive, RORgamma inh 1.41µM* and VP16 counter 6.31µM*.
Cc1cc(C)cc(NC(=S)NC(=O)Cc2ccccc2)c1 was read as GLP1R cytotox inconclusive, GLP1R ag 21.6% and GLP-1R inv ag inconclusive.
Fc1ccc(NC(=S)N/N=C/c2ccc(F)c(F)c2)c(F)c1 was read as GLP1R cytotox inconclusive, GLP1R ag -12.7%, GLP-1R inv ag -3.9%, RORgamma inh 1.12µM* and VP16 counter 2.51µM*.
Screening O=C(NCc1ccccc1Cl)c1cc2ccccc2o1 returned GLP1R cytotox -9.7% and GLP-1R inv ag -29.7%.
COc1cccc(C2C(C)CCC3C(=O)N(C)C(C(C)C)C(=O)N32)c1 (stereo not given) was read as RORgamma inh -15.0%[10 µM] and VP16 counter -5.1%[10 µM].
Screening CCSc1n[nH]c2nc3c(c(=O)n12)C1(CCCC1)Cc1ccccc1-3 returned GLP1R cytotox 252.2%, GLP1R ag -1.4%, GLP-1R inv ag inconclusive, RORgamma inh 14.1µM* and VP16 counter -2.8%.
`Cc1nnc(NC(=O)C2COc3ccccc3O2)s1` (stereo not given) gave GLP1R cytotox -11.0%, GLP1R ag -26.9%, GLP-1R inv ag 10.2%, RORgamma inh -25.9% and VP16 counter 2.7%.
For Cn1c(-c2ccccc2)n[nH]c1=S the results were GLP1R cytotox 5.6%, GLP1R ag -1.7%, GLP-1R inv ag 7.1%, RORgamma inh inconclusive and VP16 counter -8.6%.
For O=C(c1ccc(Br)o1)N(Cc1ccccc1)Cc1ccccc1 the results were GLP1R cytotox -8.7%, GLP1R ag 18.5%, GLP-1R inv ag 10µM*, RORgamma inh inconclusive and VP16 counter inconclusive.
